Compound activity: PubChem BioAssay, National Center for Advancing Translational Sciences (NCATS)
Most compounds without a hit are left out; they make up all but 3.1% or so of the library.
D3 antag: qHTS of D3 Dopamine Receptor Antagonist: qHTS. D3R cells, DiscoveRx beta-arrestin luminescence, antagonist mode; hits give low values. 360,000 compounds, 2.5% hits. D(3) dopamine receptor (Homo sapiens), P35462. max response, negative = inhibition, %; in the data active means max response below about -50%; inconclusive means no clear call, values can overlap the other calls; further: on the % scale 0 is the no-effect control and ±100 the full control effect
Target sequence (P35462 whole entry, looked up): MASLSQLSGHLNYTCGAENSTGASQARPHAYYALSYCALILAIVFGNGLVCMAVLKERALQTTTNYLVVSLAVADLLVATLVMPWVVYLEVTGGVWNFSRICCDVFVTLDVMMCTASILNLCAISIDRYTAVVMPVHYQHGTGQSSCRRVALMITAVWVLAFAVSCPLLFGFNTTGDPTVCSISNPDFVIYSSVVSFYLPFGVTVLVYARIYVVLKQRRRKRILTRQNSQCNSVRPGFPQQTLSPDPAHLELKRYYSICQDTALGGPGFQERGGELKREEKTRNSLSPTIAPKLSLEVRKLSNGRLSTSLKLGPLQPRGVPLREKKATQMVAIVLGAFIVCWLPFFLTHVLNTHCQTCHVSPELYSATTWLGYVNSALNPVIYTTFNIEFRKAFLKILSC
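Cells plated overnight at 1500 cells/well, then exposed to library compounds with dopamine controls for 90 minutes at 37 degrees C. DiscoveRx reagent added for 30–60 minutes at room temperature; luminescence read, quantitative HTS format.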
DRD3 agonist: qHTS of D3 Dopamine Receptor Agonist: qHTS; D3R DiscoveRx beta-arrestin cells, luminescence, 90 min; max activation, %; 410,000 compounds, 0.58% hits; D(3) dopamine receptor (Homo sapiens), P35462; in the data active means max activation above about 30%; further: 0% is about no effect
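Cells at 1500/well, incubated overnight, then treated with pinned compounds (dopamine as control) for 90 min at 37 degrees C. DiscoveRx reagent added for 30 - 60 minutes at room temperature; luminescence read.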
uPA generation: qHTS for Inhibitors of Cell Surface uPA Generation | cell surface uPA generation assay, qHTS | Potency, µM (doses to about 38.3 µM), for inactives: at the highest dose activity change, negative = inhibition, usual class: inhibitors | 330,000 compounds, 0.31% hits | AID 540303, 2011; active means well fitted inhibition curve with a large enough effect; inconclusive means small, poorly fitted or top-dose-only effect; inactive means no such curve, though single readings can be large or run the other way; tested in mouse RAW 264.7 cells; further: potency means the concentration at half of the fitted maximal effect; on the % scale 0 is the no-effect control and ±100 the full control effect; nearly all actives have a fitted effect of over 55% in size
RGS4 inhibitor: Inhibitors of Regulator of G Protein Signaling (RGS) 4: qHTS; 390,000 compounds, 0.039% hits; Transcreener GDP fluorescence polarization, RGS4-accelerated GTP hydrolysis; Regulator of G-protein signaling 4 (Homo sapiens), P49798; Potency, µM (top dose mostly 114 µM), without a hit: at the top dose activity change, negative = inhibition, usual class: inhibitors; active means well fitted inhibition curve with a large enough effect; inconclusive means small, poorly fitted or top-dose-only effect; inactive means no such curve, though single readings can be large or run the other way; further: potency means the concentration at half of the fitted maximal effect; on the % scale 0 is the no-effect control and ±100 the full control effect; nearly all actives have a fitted effect of over 75% in size
Target sequence (P49798 whole entry, looked up): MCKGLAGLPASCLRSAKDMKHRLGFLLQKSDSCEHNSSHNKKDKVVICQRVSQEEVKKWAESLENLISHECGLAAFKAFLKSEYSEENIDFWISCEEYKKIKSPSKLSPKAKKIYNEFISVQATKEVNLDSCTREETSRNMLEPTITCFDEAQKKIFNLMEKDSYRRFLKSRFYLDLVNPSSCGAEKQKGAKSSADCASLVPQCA
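MLSMR compounds (23 nl, pin-transferred) preincubated 10 min at room temperature with a 500nM (2x) first reagent, then RGS4 at 900nM (2x) plus Transcreener GDP mix added; fluorescence polarization (620/688 nm) read before and after 90 min at 30 °C.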
* hit, by the source's call; i = inactive; ? = inconclusive; · = not tested or not shown.

SMILES	D3 antag	DRD3 agonist	uPA generation	RGS4 inhibitor
CCCN1CCC(=O)N([C@H](COc2ccccc2)c2ccccc2)CC1	-104*	-74	-10%	1%
COc1ccc(C2=Nc3ccc(OC(F)(F)F)cc3NC(c3cccnc3)=N2)cc1	·	36*	·	7%
OC(COCC1COc2ccccc2O1)CN1CCN(c2ccccc2)CC1 (configuration not stated)	-7	33*	12%	-32%
O=C(COc1cc2oc(=O)c3c(c2cc1Cl)CCCC3)N1C[C@H]2C[C@@H](C1)c1cccc(=O)n1C2	-58*	-18	0%	15%
CCn1c(C)c(C2N3CC4(C)CN2CC(CC)(C3)C4=O)c2ccccc21 (configuration not stated)	·	3	·	-15%
CCN1CCC(N(Cc2cccc(OC)c2)C(=O)Nc2ccc(C)cc2Cl)CC1	·	-11	·	-14%
COc1ccc(CNc2nc(N)nc3nc[nH]c23)cc1	·	·	·	30%
O=C(CCCn1c(=O)[nH]c2ccccc2c1=O)NCc1ccccc1Cl	·	-16	·	22%
COc1ccc(N2CCN(c3ncnc4scc(-c5ccccc5)c34)CC2)cc1	67	31*	-3%	4%
Cc1ccc2nc(NC(=O)CSc3nccn3Cc3ccc(Cl)cc3)sc2c1	·	4	·	-25%
CCC(C)NC(=O)c1ccc2c(c1)sc1nc(-c3ccc(OC)cc3)cn12 (configuration not stated)	·	9	·	-5%
CC(C)c1ccc(NC(=O)CCS(=O)(=O)c2ccc3c(c2)CC(=O)N3C)cc1	·	-16	·	-11%
CC(C)CNC(=S)NC1CC2CCC(C1)N2Cc1ccccc1 (configuration not stated)	-75*	-28	-6%	-12%
CCC(C)NCCCCOc1ccc(Cl)cc1C (configuration not stated)	-60*	-11	7%	-10%
Cc1cc(Cl)cc(C)c1OCCOCCNCc1ccccc1	-80*	-9	-3%	22%
O=C(NCCc1ccc(Cl)cc1)c1cc(-c2ccc(Cl)cc2)n[nH]1	·	2	·	-11%
Cc1ccc2c(c1)N(C(=O)Nc1cccc(C)c1C)CCO2	·	-7	·	9%
COc1cccc2cc(-c3nc4sc5c(c4c(=O)[nH]3)CCC(C(C)(C)C)C5)c(=O)oc12 (configuration not stated)	·	-6	·	14%
CCC(O)(CCN1CCCCC1)c1ccccc1 (configuration not stated)	15	4	0%	-11%
COc1cc(C2C(=O)N(C3CCCCC3)CC(=O)N2CCC2=CCCCC2)ccc1OC(C)C (configuration not stated)	·	3	·	-1%
COc1cccc(C(=O)Nc2sc3c(c2C#N)CCN(C(C)=O)C3)c1	-25	-4	0.4µM*	-54%
CC(C)c1cccc(OCCN2CCCC2)c1	-100*	-19	1%	-6%
C=CCc1ccccc1OCC(O)CN1CCN(c2ccccc2F)CC1 (configuration not stated)	?	28	1%	22%
Cc1ccc(C(=O)OCCN2CCN(c3ncc(C(F)(F)F)cc3Cl)CC2)cc1	-83*	-16	6%	23%
O=S1(=O)CCO[C@H]2Cc3ccccc3[C@H]2N1Cc1ccc(Cl)cc1	-7	54*	-2%	11%
SMILES	D3 antag	DRD3 agonist	uPA generation	RGS4 inhibitor
Cc1ccc(CNC(=O)c2cc(-c3ccccc3)n(Cc3cc(C)no3)n2)cc1	17	7	22%	-5%
CCC(c1nnnn1-c1ccc(OC)cc1)N1CCN(C/C=C/c2ccccc2)CC1 (configuration not stated)	-57*	-4	·	·
Cc1nc2c(o1)CCc1ccccc1C2N1CCN(C)CC1 (configuration not stated)	-54*	-13	-4%	34%
CCn1ccc2cc(S(=O)(=O)N3CCCN(C(=O)Nc4cccc(Cl)c4)CC3)ccc21	·	-2	·	-7%
COc1ccc(-c2noc(-c3cccnc3NCc3ccco3)n2)cc1	·	3	·	-33%
COc1ccc(C(=O)Nc2cc(-c3cccc(C)c3)nn2-c2ccccc2)cc1	·	-11	·	21%
O=C1C2Sc3[nH]c(=O)sc3C(c3ccccc3)C2C(=O)N1c1ccccc1 (configuration not stated)	-66*	1	-3%	-18%
Cc1ccc(S(=O)(=O)NC(CC(C)C)C(=O)NCC(c2ccco2)N2CCCCC2)cc1 (configuration not stated)	-79*	-25	-3%	24%
COc1ccc(OC)c(C(=O)CN2C(=O)N(c3cc(C)cc(C)c3)S(=O)(=O)c3ccccc32)c1	·	-11	·	28%
C1=C(c2ccccc2)CCN(c2nc3ccccc3n3cnnc23)C1	-70*	-6	2%	?
COc1ccc(C)cc1NC(=O)C1CCN(S(=O)(=O)c2c(C)noc2/C=C/c2ccco2)CC1	·	-4	·	39%
O=S(=O)(c1ccc(-c2cc(C(F)(F)F)on2)s1)N1CCN(c2cccc(Cl)c2)CC1	·	-7	·	19%
COc1cc(NC(=O)OCc2ccccc2)c2ncccc2c1	16	34*	0%	21%
Cc1ccc(CN(C)C(=O)c2cccc(S(=O)(=O)N3CCc4ccccc43)c2)cc1	-52*	-19	4%	8%
COc1ccc(Cl)cc1NS(=O)(=O)c1cccc(C(=O)NCC(c2ccco2)N(C)C)c1 (configuration not stated)	-82*	-13	0%	-16%
COc1cccc(-c2sc3ccc(OC)cc3c2-c2ccc(OCCN(C)C)cc2)c1	-79*	-17	-17%	-25%
CC1=CC(C)(C(Cl)(Cl)Cl)C(C)=CC1=NO (configuration not stated)	-55*	-10	·	·
Cc1ccc(CNC(=O)CCS(=O)(=O)c2cc3c4c(c2)CCN4C(=O)CC3)cc1	·	6	·	0%
Cn1nccc1C(=O)NCc1ccc2c(c1)CCN2C(=O)c1ccc(F)cc1	·	5	·	6%
COc1ccc2cc(CCNC(=O)c3ccco3)c(=O)[nH]c2c1	15	-1	15%	-10%
CC1CCN(C(=O)N2c3ccccc3Sc3ccccc32)CC1	12	8	6%	-21%
CC(C)(C)[C@@H]1C=C(C(=O)N2CCOCC2)O[C@H](OCc2ccc(CO)cc2)C1	-24	-16	7%	-22%
CC1CCCN(CCOCCOc2ccc(Cl)cc2Br)C1 (configuration not stated)	-100*	-53	·	-49%
CC(C)c1c(C(=O)N/N=C/c2cccc(OCc3ccccc3)c2)nnn1-c1nonc1N	45	40*	-3%	14%
Cc1cc(C)c(CN2CCN(C(=O)CC[C@H]3O[C@@H](n4ccc(=O)[nH]c4=O)[C@H](O)[C@@H]3O)CC2)c(C)c1	-69*	-13	·	·
